Compound activity deposited in PubChem by National Center for Advancing Translational Sciences (NCATS).
Hits are enriched below; roughly 21% of the tested compounds scored in any of these assays.
TDP1 cell CPT = DT40-hTDP1 cell growth loss with CPT. AID 686979. chicken DT40 Tdp1-/-;hTDP1 cells + 20 nM CPT, ATP luminescence, 48 h. Potency, µM (top dose mostly 46.2 µM), for inactives: top-dose activity change, negative = growth inhibition, hits mostly inhibitors. 420,000 tested, 12% active; also: potency is read from the fitted curve at half-maximal effect; nearly all actives have a fitted effect of over 55% in size
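Chicken DT40 Tdp1-/- cells stably complemented with human TDP1 were seeded at 400 cells/well in medium containing 20 nM camptothecin, exposed to pin-transferred compounds, and grown at 37 °C for at least 48 hr. Viability was read as ATP luminescence.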
IL1B secr inh = inflammasome signaling inhibition, IL-1 beta readout; THP-1 LPS/ATP IL-1B secretion, AlphaLISA, 16 h; hits give low values; activity change, % at 57.5 µM; 360,000 tested, 4.7% active; AID 743279; in the data active = activity change below about -50%; inconclusive = mostly about -30% to -49%
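THP-1 cells pretreated 1 hr with compounds (up to 57.5 uM final), then stimulated with LPS (250 ng/mL final) plus ATP (1.25 mM final); secreted IL-1B measured by AlphaLISA after 16 hr, decreased signal indicating inhibition.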
RORg inh = ROR gamma (mouse) transcription inhibition | Drosophila S2 Gal4-RORgamma UAS-luciferase reporter, 20 h | Potency, µM (doses to about 53.6 µM), without a hit: top-dose activity change, negative = inhibition, hits mostly inhibitors | 310,000 tested, 5.4% active | AID 2551; also: potency is read from the fitted curve at half-maximal effect; nearly all actives have a fitted effect of over 60% in size
Target sequence (P51450 whole entry, looked up, the tested form may be a part): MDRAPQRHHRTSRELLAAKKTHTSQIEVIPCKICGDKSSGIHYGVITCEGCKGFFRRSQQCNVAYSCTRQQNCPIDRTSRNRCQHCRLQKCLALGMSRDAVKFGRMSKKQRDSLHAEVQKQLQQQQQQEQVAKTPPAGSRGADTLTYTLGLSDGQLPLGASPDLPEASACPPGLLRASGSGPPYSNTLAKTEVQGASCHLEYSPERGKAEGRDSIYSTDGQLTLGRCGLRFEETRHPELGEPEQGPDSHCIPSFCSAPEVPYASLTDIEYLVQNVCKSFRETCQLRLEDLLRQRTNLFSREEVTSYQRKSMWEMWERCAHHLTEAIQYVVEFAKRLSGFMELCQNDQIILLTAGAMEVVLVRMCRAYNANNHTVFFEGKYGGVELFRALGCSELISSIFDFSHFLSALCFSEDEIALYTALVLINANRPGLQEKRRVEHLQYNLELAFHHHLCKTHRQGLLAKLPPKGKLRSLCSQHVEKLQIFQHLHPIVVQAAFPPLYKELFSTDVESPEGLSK
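Stable Schneider cell line, Gal4 DNA-binding domain fused to ROR gamma, UAS-luciferase. Cmpd 1 hr RT → CuSO4 700 uM final → 20 hr RT → luciferase reagent 10 min → luminescence.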
ELG1 DNA repair = inhibitors of ELG1-dependent DNA repair in HEK293T cells | HEK293T ELG1-luciferase reporter, luminescence, 16 h; DNA damage induced by 5-fluorouridine | Potency, µM (series often up to 46.1 µM), for inactives: at the highest dose activity change, negative = inhibition, usual class: inhibitors | 330,000 tested, 2.3% active; also: potency is read from the fitted curve at half-maximal effect; nearly all actives have a fitted effect of over 55% in size
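In this reporter screen, reduction of luminescence relative to DMSO vehicle indicated activity. Compounds and 5-fluorouridine were added together to 2,000 cells per well, incubated for 16 hr at 37 °C, then developed with ONE-Glo.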
VP16 counter = counter-screen for ROR gamma inhibitors: Gal4-VP16 reporter; Potency, µM (doses to about 53.6 µM), for the others: at the top dose activity, negative = inhibition, hits mostly inhibitors; Drosophila S2 Gal4-VP16 UAS-luciferase, luminescence, 20 h; 310,000 tested, 3.5% active;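 also: Gal4-VP16 expression switched on by copper sulfate through the metallothionein promoter; potency is read from the fitted curve at half-maximal effect; nearly all actives have a fitted effect of over 50% in size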
TDP1 cell noCPT = qHTS for Inhibitors of human tyrosyl-DNA phosphodiesterase 1 (TDP1): qHTS in cells in absence of CPT; Potency, µM (top dose mostly 46.2 µM), for inactives: at the top dose activity change, negative = growth inhibition, usual class: inhibitors; 420,000 tested, 15% active; DT40 Tdp1-/- hTDP1 cells, no CPT, ATP luminescence, 48 h; also: potency is read from the fitted curve at half-maximal effect; nearly all actives have a fitted effect of over 55% in size
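Seeded 400 DT40-hTDP1 cells/well (vehicle DMSO, no 20 nM CPT); pinned compounds; ≥48 hr at 37 °C; CellTiter-Glo luminescence as viability measure.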
* = called active by the depositor; u = inconclusive; x = no result shown; ! = repeats disagree; [ ] = dose if it differs, or a comment. Unless noted, calls follow the shape of the dose curve; as a rule, active = well fitted curve in the direction sought with a large enough effect; inconclusive = small, poorly fitted or top-dose-only effect, or another doubt; inactive = no such curve, though single readings can be large; an effect the other way counts as inactive or inconclusive. % is scaled to controls: 0 for no effect and ±100 for the full control effect.

SMILES	TDP1 cell CPT	IL1B secr inh	RORg inh	ELG1 DNA repair	VP16 counter	TDP1 cell noCPT
COC(=O)C1=C(c2ccc(OC(F)(F)F)cc2)C[C@@H]2CC[C@H]1N2C(=O)NC1CCCCC1	u	-14.0	x	11.3%	x	16.4µM*
CC(C)(C)C(=O)N1Cc2cc(N3CCOCC3)ccc2-n2nncc2C1	u	-13.5	x	x	x	-16.3%
CN1CCCC2(CCN(C(=O)c3csnn3)CC2)C1	11.4%	x	-3.8%	x	-0.9%	-2.6%
COc1ccc(C2NCCc3[nH]cnc32)cc1 (stereo unspecified)	17.7%	-20.3	-16.1%	-1.7%	-1.3%	-3.7%
CCN1C[C@@]2(COC)C3[C@@H](OC)C4[C@@H]1[C@@]3(C1C[C@@]3(O)[C@H](OC(=O)c5ccccc5)C1[C@]4(OC(C)=O)[C@@H](O)[C@@H]3OC)[C@@H](OC)C[C@H]2O (stereo partly specified)	-3.6%	x	0.1%	x	-1.2%	15.7%
CCCCCn1c(=O)c(C(=O)Nc2ccccc2Cl)c(O)c2ccccc21	5.17µM*	37.3	1.2%	40.6%	-4.9%	5.17µM*
COc1ccc(CNC(=O)c2sc(=O)n(Cc3ccc(C)cc3)c2C)cc1OC	u	-24.7	x	x	x	16.4µM*
CCOc1c(Cl)cc(CNCCc2c[nH]c3ccccc23)cc1OC	u	-86.9*	u	21.1%	u	14.6µM*
CCOc1ccc(N2C(=O)NC(=O)/C(=C\c3ccc(N4CCOCC4)cc3C)C2=O)cc1	-12.0%	15.0	23.8%	u	-3.3%	u
COc1cccc(-n2c(/C=C/c3ccc(O)c(O)c3)nc3ccccc3c2=O)c1	17.5%	u	-43.8%	8.2µM*	-7.6%	u
O=C1NCCOC(=O)[C@@H](Cc2ccc(F)cc2)CC/C=C/C[C@H]1CC(=O)N(CCO)Cc1ccccc1	20.6µM*	-0.1	x	u	x	u
CC(=O)O[C@H]1C(=O)[C@@]2(C)C([C@H](OC(=O)c3ccccc3)[C@]3(O)C[C@H](OC(=O)[C@H](O)[C@@H](NC(=O)c4ccccc4)c4ccccc4)C(C)=C1C3(C)C)[C@]1(OC(C)=O)CO[C@@H]1C[C@@H]2OC(=O)[C@H](C)NC(=O)c1ccc(-c2c3ccc(=O)cc-3oc3cc(O)ccc23)c(C(=O)O)c1 (stereo partly specified)	x	x	-3.6%[10 µM]	x	-6.0%[10 µM]	x
O=C1NCCOC(=O)[C@H](Cc2ccc(F)cc2)CC/C=C/C[C@@H]1CC(=O)N(CCO)Cc1ccccc1	16.4µM*	29.1	x	u	x	u
C[C@H]1CCC/C=C/C2C[C@H](O)C[C@H]2[C@H](O)/C=C/C(=O)O1 (stereo partly specified)	0.251µM*	x	15.7%	x	-2.7%	0.355µM*
C[C@]12CCC3C(CC[C@H]4CC(O)CC[C@]34C)C1CC/C2=N/NC(=O)c1ccncc1 (stereo partly specified)	25.9µM*	46.4	-13.5%	u	-5.4%	23.1µM*
CCCCn1c(=O)c(C(=O)Nc2cccc(C)c2)c(O)c2ccccc21	5.8µM*	24.8	0.2%	-29.6%	17.1%	4.61µM*
CC[C@@]1(O)C(=O)OCc2c1cc1n(c2=O)Cc2cc3ccccc3nc2-1	0.0794µM*	x	0.0562µM*	u	u	0.0891µM*!
CCN(CC)S(=O)(=O)c1ccc2c(c1)c(=O)c(C(=O)NCc1ccccc1OC)cn2C	23.1µM*	x	x	x	x	18.4µM*
Cc1oc(-c2ccc(Cl)cc2)nc1CN1C(=O)CN=C(c2ccccc2)c2ccccc21	u	x	x	x	x	14.6µM*
CN(C)C(=O)Oc1cc(OC(=O)N(C)C)cc([C@@H](O)CNC(C)(C)C)c1	x	x	11.0%[2.98 µM]	x	0.5%[17 µM]	x
c1ccc(CN2Cc3ccccc3-n3nncc3C2)nc1	-5.8%	2.3	x	x	x	-20.5%
C/C(=N\N1CCCCCC1)c1c(O)n(C2CCCCC2)c(=O)[nH]c1=O	-16.6%	36.5	15.2%	0.0%	4.1%	u
COc1ccc(N(CC(=O)Nc2cccc(SC)c2)S(C)(=O)=O)cc1Cl	-23.0%	-0.3	0.0%	-19.0%	-3.6%	u
Nc1cc(Cl)cc(C(=O)O)c1Cl	20.0%	8.5	6.2%	8.4%	9.6%	-12.0%
Cc1ccc(OC(=O)N(C)C[C@@H]2OCc3cnnn3CCCC(=O)N([C@@H](C)CO)C[C@H]2C)cc1	-2.3%	23.2	x	x	x	-1.2%
SMILES	TDP1 cell CPT	IL1B secr inh	RORg inh	ELG1 DNA repair	VP16 counter	TDP1 cell noCPT
CCCc1nc2ccccc2c(=O)n1-c1cccc(OC)c1	18.4µM*	-15.3	3.9%	-16.7%	-6.2%	u
CCS(=O)(=O)NC(C)c1nnc2n1-c1ccc(Br)cc1C(c1ccccc1Cl)=NC2 (stereo unspecified)	-8.0%	38.5	x	x	x	-23.9%
Cn1nc(OC(=O)Nc2ccccc2)cc1C(F)(F)F	x	x	-5.3%	u	-6.5%	x
NNC(N)=S	x	x	14.1µM*	x	-12.7%	x
CCOc1cc2c(cc1OCC)-n1cccc1C(c1cc(C)c(OC)cc1C)NC2 (stereo unspecified)	10.3µM*	-15.6	-10.1%	u	3.7%	7.31µM*
C[C@@H]1CN([C@@H](C)CO)C(=O)CCCn2nncc2CO[C@H]1CN(C)C(=O)Oc1ccc2ccccc2c1	-16.4%	16.9	x	x	x	-1.0%
O=C1NC(=S)NC(=O)C1=Cc1ccc2c(c1)CCN2CCCCl	u	12.0	10.7%	-15.0%	3.8%	14.6µM*
O=C(Nc1ccc2ccccc2c1)c1nn(C23CC4CC(CC(C4)C2)C3)cc1Br	18.4µM*	-6.2	20.3%	u	-24.5%	20.6µM*
c1cnc(N2CCC3(CCNCC3)CC2)nc1	u	x	-17.9%	x	-4.2%	23.1µM*
O=C(Nc1ccc(N2CCOCC2)cc1)C1CCN(S(=O)(=O)c2cccc(C(F)(F)F)c2)CC1	u	26.2	x	x	x	u
COC1CC(OC2CCC3(C)C(CCC4C3CCC3(C)C(C5=CC(=O)OC5)C(OC(C)=O)CC43O)C2)OC(C)C1OC1OC(COC2OC(CO)C(O)C(O)C2O)C(O)C(O)C1O (stereo unspecified)	x	x	0.0%	2.91µM*	-16.6%	x
Oc1ccc2c(c1)[C@@]13CCCCC1[C@@H](C2)N(CC1CCC1)CC3 (stereo partly specified)	x	x	21.3%	x	4.5%	x
Oc1ccccc1/C=N/NP(=S)(c1ccccc1)c1ccccc1	-23.6%	-9.8	11.2µM*	0.0%	5.9%	u
CCOc1cc2c(cc1OCC)-n1cccc1C(c1ccc(OC)c(O)c1)NC2 (stereo unspecified)	u	u	2.3%	0.0%	-12.1%	18.4µM*
CCN1C[C@@]2(COC)C3[C@@H](OC)[C@H]4C1[C@@]3(C1C[C@]3(O)C(OC)[C@H](O)[C@@]4(OC(C)=O)C1[C@H]3OC(=O)c1ccccc1)[C@H](OC)C[C@H]2O (stereo partly specified)	x	x	12.7%	x	1.2%	x
